From PubChem BioAssay AID485346 (Sanford-Burnham Center for Chemical Genomics, 2010)
Among all 330,000 compounds or so, about 10,000 (3%) were called active. The sample as a whole holds a higher share of actives than the screen did. Unmarked numbers belong to inactive results.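 Rule for the calls: active = inhibition of at least 50% at 8 µM in the primary screen; inactive = the rest.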

biological target: Protein Mdm4 (Homo sapiens) + E3 ubiquitin-protein ligase Mdm2 (Homo sapiens) (UniProt O15151+Q00987); assay: inhibitors of human Mdm2-MdmX association, primary screen, cell-based, luminescence, split luciferase, SaOS-2, uHTS (AID 485346); conditions: SaOS-2 split-luciferase Mdm2/MdmX complementation, at 8 µM, active compounds read high
Sequence (O15151 whole entry, looked up): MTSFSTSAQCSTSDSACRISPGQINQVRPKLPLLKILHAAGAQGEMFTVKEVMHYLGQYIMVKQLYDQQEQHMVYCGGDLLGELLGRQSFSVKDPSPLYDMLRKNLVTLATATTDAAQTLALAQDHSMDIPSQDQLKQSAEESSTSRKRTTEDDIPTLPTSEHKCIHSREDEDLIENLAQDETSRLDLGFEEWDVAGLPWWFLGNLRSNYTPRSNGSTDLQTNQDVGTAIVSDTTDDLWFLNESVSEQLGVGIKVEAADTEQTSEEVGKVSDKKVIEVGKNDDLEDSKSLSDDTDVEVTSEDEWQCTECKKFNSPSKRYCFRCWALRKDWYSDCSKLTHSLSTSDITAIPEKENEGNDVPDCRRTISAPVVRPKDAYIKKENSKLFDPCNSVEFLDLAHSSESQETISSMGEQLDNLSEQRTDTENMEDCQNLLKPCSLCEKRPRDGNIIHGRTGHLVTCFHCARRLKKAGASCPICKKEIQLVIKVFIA
Sequence (Q00987 whole entry, looked up): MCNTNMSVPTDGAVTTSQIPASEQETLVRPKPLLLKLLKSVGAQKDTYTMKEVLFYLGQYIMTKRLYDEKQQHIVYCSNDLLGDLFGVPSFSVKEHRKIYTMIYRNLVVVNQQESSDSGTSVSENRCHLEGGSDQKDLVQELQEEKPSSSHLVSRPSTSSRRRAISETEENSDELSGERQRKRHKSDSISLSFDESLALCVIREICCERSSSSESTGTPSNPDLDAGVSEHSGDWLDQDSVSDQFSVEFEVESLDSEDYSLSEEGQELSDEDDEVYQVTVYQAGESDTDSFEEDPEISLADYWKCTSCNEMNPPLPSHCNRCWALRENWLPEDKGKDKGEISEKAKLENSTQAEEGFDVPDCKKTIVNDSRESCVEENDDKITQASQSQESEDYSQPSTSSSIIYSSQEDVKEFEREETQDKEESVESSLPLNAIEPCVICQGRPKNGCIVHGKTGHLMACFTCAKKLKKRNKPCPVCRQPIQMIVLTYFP

| SMILES | inhibition |
| --- | --- |
| COc1ccc2c(c1)O/C(=C\c1ccccc1O)C2=O | -152% |
| COc1cc(NC(=O)c2ccccc2NS(=O)(=O)c2ccc(Cl)s2)cc(OC)c1 | 85.1% (active) |
| CN(C(=O)c1cc2c(=O)n3ccccc3nc2s1)C1CCCCC1 | -88.5% |
| CCCCc1nc2ccccc2c(=O)n1NC(=O)c1c(O)c2cccc3c2n(c1=O)CC3 | 27% |
| CCc1ccc(N(CC)c2ncnc3nc[nH]c23)cc1 | 63% (active) |
| COc1ccc(C/C(N)=N/OC(=O)c2ccco2)cc1OC | 6.65% |
| Cc1n[nH]c(C)c1S(=O)(=O)N1CCCC(C(=O)Nc2ccc(Br)cc2)C1 (stereo not given) | 18.8% |
| O=C(Oc1ccc(Br)cc1)c1cccnc1 | -5.87% |
| O=C(Cn1cnc2c(nnn2Cc2ccc(F)cc2)c1=O)NCc1ccc2c(c1)OCO2 | 7.94% |
| Cc1ccc(Oc2nc(-c3ccccn3)nc3ccccc23)cc1 | 60.4% (active) |
| Cc1ccnc(NC(=O)C2CCN(S(=O)(=O)c3c(C)c(C)cc(C)c3C)CC2)c1 | 84.8% (active) |
| CCOc1cc2[nH]c(=S)n(Cc3ccc(C(=O)N4CCN(C)CC4)cc3)c(=O)c2cc1OCC | 91.7% (active) |
| Cc1ccc(C)c(N2CCN(C(=O)CCCCn3c(=O)[nH]c4ccccc4c3=O)CC2)c1 | 8.89% |
| COc1ccc(S(=O)(=O)N2CCN(C(=O)N(C)C)C2C)cc1 (stereo not given) | -11.6% |
| CCc1cccc(C)c1NC(=O)COC(=O)CNC(=O)c1cccs1 | -18.9% |
| Cc1nnc(NC(=O)C(c2ccccc2)c2ccccc2)s1 | 7.45% |
| N#Cc1c(N)nc2c(c1N)CC(C(F)(F)F)O2 (stereo not given) | 9.73% |
| CCOc1ccc(NS(=O)(=O)c2ccc(C(=O)NCC(c3ccccc3OC)N3CCCC3)cc2)cc1 (stereo not given) | 38.1% |
| NS(=O)(=O)c1ccc(N=Nc2c(O)[nH]c3ccc(Br)cc23)cc1 | 53.6% (active) |
| Cc1ccc2c(c1)C1C[N+](C)(CC(=O)c3ccccc3)CCC1N2C(=O)c1ccccc1Cl (stereo not given) | -17.1% |

| SMILES | inhibition |
| --- | --- |
| CCOc1ccc(-n2c(O)c(/C=N/c3ccnn3Cc3ccncc3)c3ccccc3c2=O)cc1 | 2.6% |
| Clc1ccc(-c2nc3ccccn3c2CN2CCSCC2)cc1 | 15.3% |
| Nc1ccc2nn(-c3ccc(Cl)cc3)nc2c1 | -91.9% |
| CCOc1ncccc1C(=O)Nc1ccc(S(=O)(=O)Nc2nc(C)cc(C)n2)cc1 | -16.7% |
| O=C(NCCN1CCOCC1)c1cc(Sc2cccc(Cl)c2)nc2ccccc12 | -2.97% |
| CC1=C(C(N)=O)C(c2ccc(F)cc2)n2nc(CCCO)nc2N1 (stereo not given) | 1.82% |
| CC(=O)c1nc2ccccc2n1Cc1ccccc1 | 4.16% |
| Cc1ccc(C(=O)NNC(=O)c2cccs2)cc1 | -2.54% |
| CN(C)c1ccc(C=NCCc2ccc(S(N)(=O)=O)cc2)cc1 | 5.89% |
| COc1ccc(CCN2CC(C(=O)NCCN3CCNC3=O)CCC2=O)cc1 (stereo not given) | 7.59% |
| Cc1cc(=O)oc2cc(OCCC[n+]3ccccc3)ccc12 | -31% |
| Cc1cc(C)nc(N/N=C/c2c(CO)cnc(C)c2O)n1 | 27.1% |
| COc1ccc(C2CC(c3cccs3)=NN2C(=O)CCC(=O)O)cc1OC (stereo not given) | 17.5% |
| CC(OC(=O)c1ccc(-n2cnnn2)cc1)C(=O)NCc1ccccc1 (stereo not given) | 8.29% |
| C=CCn1c(-c2ccccc2OCC)n[nH]c1=S | 18.7% |
| CN(C(=O)CCN1C(=O)/C(=C/c2ccccc2F)SC1=S)C1CCS(=O)(=O)C1 (stereo not given) | 24.9% |
| CCOc1cc(-c2cc(-c3ccc(OC)cc3)nc(N)c2C#N)ccc1O | 14.7% |
| COc1cccc(CNCCc2c[nH]c3ccccc23)c1OCc1ccccc1F | 92.8% (active) |
| OC(CNCCc1ccc(Cl)cc1Cl)COc1ccccc1 (stereo not given) | -3.6% |
| COc1ccc(C(C[N+](=O)[O-])n2nc(C)cc2C)cc1 (stereo not given) | 69.3% (active) |

| SMILES | inhibition |
| --- | --- |
| CCCCCCCCCCOC(=O)C[N+](C)(C)CC1CCCCC1O (stereo not given) | 23.5% |
| COc1cc2c(cc1NC(=O)CN1CCN(S(=O)(=O)c3ccc(F)cc3)CC1)oc1ccccc12 | 49.9% |
| COc1ccc(NC(=O)C(=O)NCC(=O)Nc2cccc(C(F)(F)F)c2)cc1 | 12.2% |
| Cc1onc(-c2c(F)cccc2Cl)c1C(=O)N(C)CC(=O)Nc1cccc(F)c1 | -8.71% |
| CC(C)(C)C(=O)NC(NC(=S)Nc1ccc(S(N)(=O)=O)cc1)C(Cl)(Cl)Cl (stereo not given) | 18.8% |
| Cc1cc(C)c2nc(N3CCC(C(=O)NCCN4CCOCC4)CC3)sc2c1 | 16.2% |
| Cc1cc(C(=O)NC2CCCc3c2cnn3-c2cccc(C)c2C)c(C)o1 (stereo not given) | 68% (active) |
| CCC(=O)NCc1cc(-c2nn(C)c(=O)c3ccccc23)ccc1OC | 20.9% |
| C=CCn1c(SCC(=O)NCC2CCCO2)nc2sc(C)c(C)c2c1=O (stereo not given) | 2.91% |
| Cc1cc(C)nc(NC(=O)c2cccc([N+](=O)[O-])c2)c1 | 1.76% |
| CC(C)c1nc(CNC(=O)CC2C(=O)NCCN2Cc2ccoc2)cs1 (stereo not given) | 17% |
| COC(=O)CCNc1ccc2c(c1)OCCO2 | 60.5% (active) |
| Oc1ccc(N=Nc2nccs2)c(O)c1 | 53.8% (active) |
| CC(C)(C)NS(=O)(=O)CC12CCC(CC1=O)C2(C)C (stereo not given) | 8.21% |
| CCOc1cc(-c2nc3cc(C)ccn3c2NCC2CCCO2)ccc1O (stereo not given) | 22.2% |
| CC(C(=O)Nc1ccc(F)c(F)c1F)N1CCCCCC1 (stereo not given) | 24.1% |
| CCOC(=O)c1ccc(NC(=O)c2cc(=O)[nH]c3ccccc23)cc1 | 23% |
| Cn1nnnc1-c1cc(Cl)cc(Cl)c1 | 16.3% |
| COc1cc([N+](=O)[O-])ccc1NC(=O)COC(=O)CCOc1ccc(C)cc1 | 57.2% (active) |
| CCOC(=O)NNC(=O)c1ccc(Cl)cc1 | 9.31% |
